In ChEMBL document CHEMBL3988442, “University of Dundee, Small-Polar-MMV Screening Library” (2021):
Among all 66,000 compounds or so, about 960 (1.5%) showed an effect of 50% or more. The sample holds strong results, similar compounds and a random draw of the others, so the mix is not that of the screen.

System: Trypanosoma brucei
Experiment: Trypanosoma brucei 72 hour study
Type: functional, organism-based
Design: scale not given: in the data most compounds retested in dose-response had high values

Structure (SMILES): OC1(CN2CCCCC2)CCN(c2ccc(C(F)(F)F)cn2)C1 (configuration not stated)
- Percent Effect (30.3 µM, […]): 3.051%

Structure (SMILES): N#CC1=C(N)Nn2c(nnc2-c2ccccc2F)S1
- Percent Effect (30 µM, 30.03 µM): -51.04%

Structure (SMILES): CCn1cc(CNc2ccc3nccnc3c2)cn1
- Percent Effect (30 µM, 30.03 µM): 99.73%

Structure (SMILES): CCn1cc(CNc2ccc(F)c(N3CCCS3(=O)=O)c2)cn1
- Percent Effect (30 µM, 30.03 µM): -16.14%

Structure (SMILES): CCn1cc(CNc2ccc(Br)c(OC)c2)cn1
- Percent Effect (30 µM, 30.03 µM): -16.49%

Structure (SMILES): Nc1cc(N2CCC(c3cc(Cc4ccccc4)n[nH]3)CC2)ccn1
- Percent Effect (30.3 µM, […]): 99.46%

Structure (SMILES): Nc1nccc(N2CCC(c3cc(Cc4ccccc4)n[nH]3)CC2)n1
- Percent Effect (30.3 µM, […]): 36.98%

Structure (SMILES): Nc1nc(O)cc(N2CCC(c3cc(Cc4ccccc4)n[nH]3)CC2)n1
- Percent Effect (30.3 µM, […]): -102.6%

Structure (SMILES): COc1ccc(C(=O)NCC(c2cccn2C)N2CCCC2)cc1OC (configuration not stated)
- Percent Effect (30.3 µM, […]): -9.189%

Structure (SMILES): COc1cccc(OC)c1C(=O)NCC(c1cccn1C)N1CCCC1 (configuration not stated)
- Percent Effect (30.3 µM, […]): 99.38%

Structure (SMILES): COc1cccc(C(=O)NCC(c2cccn2C)N2CCCC2)c1OC (configuration not stated)
- Percent Effect (30.3 µM, […]): -16.52%

Structure (SMILES): CO[C@@H]1CCN(C(=O)Cc2ccsc2)[C@H]1Cc1cccnc1.O=C(O)C(F)(F)F
- Percent Effect (30.3 µM, […]): -12.88%

Structure (SMILES): Cc1cccc(COC[C@H]2CC[C@H]3[C@H](CCN3C(=O)CC3CC3)O2)n1.O=C(O)C(F)(F)F
- Percent Effect (30 µM, 30.03 µM): 22.76%

Structure (SMILES): CCOc1ccc(CN[C@@H]2COC[C@H]2c2ccc(F)cc2)cc1.O=C(O)CC(O)(CC(=O)O)C(=O)O
- Percent Effect (30.3 µM, […]): -47.65%

Structure (SMILES): COCCN1C[C@H]2CC[C@@H]1CN(C(=O)CCn1cc(Cl)cn1)C2
- Percent Effect (30.3 µM, […]): 4.772%

Structure (SMILES): Cc1nc2c(c(NCc3nc4ccccc4s3)n1)CCNCC2
- Percent Effect (30.3 µM, […]): 53.81%

Structure (SMILES): Cc1nc(CNc2nc(-c3ccco3)nc3c2CCNCC3)n[nH]1
- Percent Effect (30 µM, 30.03 µM): 14.93%

Structure (SMILES): Cc1nc2c(c(NCC(O)c3ccccc3Cl)n1)CCNCC2 (configuration not stated)
- Percent Effect (30 µM, 30.03 µM): -31.73%

Structure (SMILES): Cc1nc2c(c(NCc3ccc(-c4ccccn4)s3)n1)CCNCC2
- Percent Effect (30.3 µM, […]): 42.43%

Structure (SMILES): Cc1nc2c(c(NCC3Cc4ccccc4CN3C)n1)CCNCC2 (configuration not stated)
- Percent Effect (30.3 µM, […]): 15.13%

Structure (SMILES): Cc1nc2c(c(NCc3cc4ccccc4s3)n1)CCNCC2
- Percent Effect (30.3 µM, […]): 99.88%

Structure (SMILES): CC(C)CN1CCO[C@H]2CCN(c3cnccn3)CC[C@@H]21.O=C(O)C(F)(F)F
- Percent Effect (30.3 µM, […]): -43.11%

Structure (SMILES): CCCS(=O)(=O)N1C[C@H]2C[C@H](C(=O)N3CCCC3)[C@@H](C1)O2
- Percent Effect (30.3 µM, […]): -3.417%

Structure (SMILES): Cc1occc1C(=O)N1C[C@@H]2OCCN(C(C)C)[C@@H]2C1.O=C(O)C(F)(F)F
- Percent Effect (30 µM, 30.03 µM): 5.268%

Structure (SMILES): CS(=O)(=O)N1CCN(CC(O)COc2ccc(Cl)cc2)CC1 (configuration not stated)
- Percent Effect (10 µM): -47.15%

Structure (SMILES): Cc1csc(CN2CCC[C@]3(C[C@@H](OCC4CC4)CO3)C2)n1.O=C(O)C(F)(F)F
- Percent Effect (30 µM, 30.03 µM): -17.53%

Structure (SMILES): Cc1cc(F)ccc1CN1CCCC(O)(CN2CCCC2)C1 (configuration not stated)
- Percent Effect (30.3 µM, […]): 54.93%

Structure (SMILES): Cc1cc(F)ccc1CN1CCC(O)(CN2CCCCC2)C1 (configuration not stated)
- Percent Effect (30 µM, 30.03 µM): -52.45%

Structure (SMILES): OC1(CN2CCCC2)CCCN(Cc2ccc(F)cc2Cl)C1 (configuration not stated)
- Percent Effect (30 µM, 30.03 µM): -4.937%

Structure (SMILES): CN(C)CCN(Cc1ccccn1)Cc1ccnn1C1CCCCO1.O=C(O)CC(O)(CC(=O)O)C(=O)O (configuration not stated)
- Percent Effect (30.3 µM, […]): -14.13%

Structure (SMILES): Cn1nnc2c1C(COCC1CC1)CN(Cc1ccoc1)C2.O=C(O)C(F)(F)F (configuration not stated)
- Percent Effect (30 µM, 30.03 µM): 5.795%

Structure (SMILES): Fc1ccc(Cn2ncc3c2CN(c2ncccn2)C3)cc1
- Percent Effect (30 µM, 30.03 µM): 2.324%

Structure (SMILES): Cc1cc(C)nc(N2Cc3cnn(Cc4ccc(F)cc4)c3C2)n1
- Percent Effect (30 µM, 30.03 µM): 3.465%

Structure (SMILES): CCNc1ccnc(N2Cc3cnn(Cc4ccc(F)cc4)c3C2)n1
- Percent Effect (30 µM, 30.03 µM): 57.35%

Structure (SMILES): Cc1ccnc(N2Cc3cnn(Cc4ccc(F)cc4)c3C2)n1
- Percent Effect (30 µM, 30.03 µM): -9.847%

Structure (SMILES): CNc1cc(C)nc(N2Cc3cnn(Cc4ccc(F)cc4)c3C2)n1
- Percent Effect (30 µM, 30.03 µM): 98.86%

Structure (SMILES): Cc1nc(N2Cc3cnn(Cc4ccc(F)cc4)c3C2)no1
- Percent Effect (30 µM, 30.03 µM): 12.66%

Structure (SMILES): CC(C)c1nn(C)c(Cl)c1CNCc1ccc(N(C)C)nc1.Cl
- Percent Effect (30.3 µM, […]): 12.78%

Structure (SMILES): CC(C)CN1CCC2(CCN(Cc3ccc(F)cc3)CC2)C1=O.O=C(O)C(F)(F)F
- Percent Effect (30.3 µM, […]): 15.86%

Structure (SMILES): Cc1cccc(CN2CCCC2c2cccc(CCC(=O)O)n2)c1 (configuration not stated)
- Percent Effect (30.3 µM, […]): -27.55%

Structure (SMILES): Cc1nccc(C2CCCCN2Cc2cccc(F)c2)n1 (configuration not stated)
- Percent Effect (30.3 µM, […]): -5.435%

Structure (SMILES): Cc1cccc(CN2CCCCC2c2n[nH]cc2-c2cc(C)no2)c1.Cl (configuration not stated)
- Percent Effect (30.3 µM, […]): 54.66%

Structure (SMILES): Cc1cccc(CN2CCCC2c2cccc(Nc3nccs3)n2)c1 (configuration not stated)
- Percent Effect (30.3 µM, […]): 33.44%

Structure (SMILES): Cc1cc(C2CCCN2Cc2cc(-c3ccco3)on2)on1 (configuration not stated)
- Percent Effect (30 µM, 30.03 µM): -36.29%

Structure (SMILES): Cc1nc(C2CN(Cc3ccccc3C)CCO2)no1 (configuration not stated)
- Percent Effect (30.3 µM, […]): -23.18%

Structure (SMILES): CN(CC1(O)CCCN(c2ccccn2)C1)C(=O)CCc1cccs1 (configuration not stated)
- Percent Effect (30.3 µM, […]): 19.98%

Structure (SMILES): Cc1ccc(CN(CCCN2CCOCC2)Cc2cnn(C)c2)o1.O=C(O)CC(O)(CC(=O)O)C(=O)O
- Percent Effect (30.3 µM, […]): -8.498%
